Experimental data published in PubChem BioAssay (NCATS).
Records with an inconclusive call do not appear. Entries that show only a call come without a potency. The source made the active and inactive calls. Calls follow the shape of the dose curve; as a rule, active = well fitted inhibition curve with a large enough effect; inconclusive = small, poorly fitted or top-dose-only effect; inactive = flat fitted curve, though single readings scatter.

Assay: qHTS to identify inhibitors of the type 1 interferon - major histocompatibility complex class I in skeletal muscle: primary screen against the NCATS Pharmaceutical Collection (AID 1347407)
Details: human skeletal muscle cells, IFN-b-induced MHC-I HiBiT luminescence, 24 h; series mostly up to 45.9 µM
Text: Assay Submitter (PI): Travis B. Kinder Ph.D. & James Inglese Ph.D.
Assay Development and Screening Technology Laboratory (ADST)
National Center for Advancing Translational Sciences (NCATS), Rockville, MD
National Institute of Health (NIH), Bethesda, Maryland
Idiopathic inflammatory myopathies, collectively referred to as myositis, are a group of rare autoimmune diseases characterized by skeletal muscle inflammation, weakness, and usually accompanied by systemic pathologies of the skin, lungs, or vasculature. Current immunosuppressive therapies and glucocorticoids are often not curative and are accompanied by harsh side effects, especially in children with juvenile myositis. We initiated a drug repurposing and development program to identify more targeted, less toxic therapeutics to treat myositis. Although its cause is not known, muscle from a subset of patients have an abundance of the inflammatory type 1 interferon (IFN) and a down-stream product major histocompatibility complex class I (MHC class I), which are both thought to contribute to damage and weakness. We conducted quantitative high throughput screening on 6,576 compounds (4,679 unique) through a series of cell-based assays to identify those that inhibit the IFN-stimulated expression of MHC class I in muscle precursor cells (myoblasts). The compound identification and evaluation strategy utilized a primary screen with reporter-tagged MHC class I in genome-engineered myoblasts, ATP content counter screen for viability, HLA-ABC immunofluorescence secondary screen, and HLA-B RT-qPCR tertiary screen.
The primary screen utilized CRISPR/Cas9 genome-engineering of immortalized human myoblasts, C25cl48, where a pro-luminescent reporter HiBit was fused to the C-terminus of endogenous MHC class I allele HLA-B*08:01 (HLA-B HiBit myoblasts). HiBit is an 11 amino acid fragment of NanoLuc luminescent reporter (Promega Corporation), and when complexed to the larger LgBit fragment, the reconstituted enzyme produces light in the presence of furimazine substrate (Schwinn et al., 2018). Briefly, HLA-B HiBit myoblasts were plated into 1536-well plates, treated with 4.0 ng/ml human IFN-beta and 2,816 compounds from the NCATS Pharmaceutical Collection (NPC) that contains all drugs approved in the US, EU, and Japan (Huang et al., 2011) in an 8-point, 1:5 titration with a high final concentration of 46 uM. After 24 hrs of treatment, cells were assayed by Nano-Glo HiBiT Lytic Detection System (Promega) and luminescence measured by a ViewLux 1430 Ultra HTS (Perkin Elmer).
Huang R, Southall N, Wang Y, Yasgar A, Shinn P, Jadhav A, Nguyen D-T, Austin CP. 2011. The NCGC pharmaceutical collection: a comprehensive resource of clinically approved drugs enabling repurposing and chemical genomics. Sci Transl Med 3:80ps16. doi:10.1126/scitranslmed.3001862
Schwinn MK, Machleidt T, Zimmerman K, Eggers CT, Dixon AS, Hurst R, Hall MP, Encell LP, Binkowski BF, Wood K V. 2018. CRISPR-Mediated Tagging of Endogenous Proteins with a Luminescent Peptide. ACS Chem Biol 13:467-474. doi:10.1021/acschembio.7b00549
PROTOCOL TABLE (as described by Inglese et al., 2007)
SEQUENCE No. (e.g., 1, 2, 3, etc.); […] (e.g., Cells, Incubation, Reagent, etc.); VALUE; DESCRIPTION
1a; Cells; 5 uL; Use a Multidrop Combi (Thermo Scientific) to seed 350 cells/well into nine Greiner 1536 well white/solid bottom, high base, TC plates in 5 ul/well of iHSKM growth medium (GM) without dexamethasone into columns 1+2. Add metal lids with gas-exchange holes
1b; Cells; 5 uL; Use a Multidrop Combi (Thermo Scientific) to seed 350 cells/well into nine Greiner 1536 well white/solid bottom, high base, TC plates in 5 ul/well of iHSKM GM without dexamethasone + 4 ng/ml IFN-b into columns 3 - 48. Add metal lids with gas-exchange holes
2; Incubate; 1 hr; Incubate at 37 C, 5% CO2, 95% RH
[…]

SMILES	Potency
CN(C)CCOC(c1ccc(Cl)cc1)c1ccccn1 (stereo not given)	inactive
COc1cc(C(=O)N2CCCCCCC2)cc(OC)c1OC	inactive
O=C1OC(CN2CCOCC2)CN1/N=C/c1ccc([N+](=O)[O-])o1 (stereo not given)	inactive
CCN(CC)CCOC(=O)C(Cc1cccc2ccccc12)CC1CCCO1 (stereo not given)	inactive
Cc1ccc(-c2ncc(Cl)cc2-c2ccc(S(C)(=O)=O)cc2)cn1	inactive
O=C(NCCc1c[nH]c2ccccc12)c1cccnc1	inactive
CC1(C)OC[C@@H]2O[C@@]3(C(=O)O)OC(C)(C)O[C@H]3[C@@H]2O1	inactive
c1ccc(-c2nc[nH]c2-c2ccccc2)cc1	inactive
CCc1oc2ccccc2c1C(=O)c1cc(Br)c(O)c(Br)c1	inactive
CCN1CCCC(OC(=O)C(c2ccccc2)c2ccccc2)C1 (stereo not given)	inactive
c1ccc(CC2=NCCN2)cc1	inactive
CC(C)(C)NCC(O)COc1cccc2c1C[C@H](O)[C@H](O)C2 (stereo not given in full)	inactive
CC(C)(C)NC[C@H](O)COc1cccc2c1CCCC2=O	inactive
CC(=O)NCCCCCC(=O)O	inactive
C#C[C@]1(O)CC[C@H]2[C@@H]3CCc4cc(OC)ccc4[C@H]3CC[C@@]21C	inactive
O=C(Oc1cccc2cccnc12)c1ccccc1	inactive
COc1ccc(CN(CCN(C)C)c2ncccn2)cc1	inactive
COc1ccc(C(Cl)=C(c2ccc(OC)cc2)c2ccc(OC)cc2)cc1	inactive
Cn1c(=O)c2[nH]c(Br)nc2n(C)c1=O	inactive
C[N+]1(CC2COC(c3ccccc3)(C3CCCCC3)O2)CCCCC1 (stereo not given)	inactive

SMILES	Potency
CCC(CC)(CC(=O)Nc1cccc(/C=C/c2nc(C3CCC3)cs2)c1)C(=O)O	inactive
CN1CCN(CCC(=O)N2c3ccccc3Sc3ccc(C(F)(F)F)cc32)CC1	inactive
CCc1ccc(C(=O)C(C)CN2CCCCC2)cc1 (stereo not given)	inactive
O=C(O)P(=O)(O)O	inactive
O=C(c1ccc(F)cc1)C1CCN(CCn2c(=S)[nH]c3ccccc3c2=O)CC1	inactive
O=C(NC1CCN(CCc2c[nH]c3ccccc23)CC1)c1ccccc1	inactive
CCCCC(CC)COC(=O)c1ccc(N(C)C)cc1 (stereo not given)	inactive
CC(=O)Oc1ccc(C)cc1	inactive
OC1C(O)C(O)C(O)C(O)C1O (stereo not given)	inactive
Nc1nc(Cl)nc2c1ncn2[C@@H]1O[C@H](CO)[C@@H](O)[C@@H]1F	inactive
OC(C#CCN1CCCC1)(c1ccccc1)c1ccccc1	inactive
CC(=O)O[C@]1(C(C)=O)CC[C@H]2[C@@H]3C=C(C)C4=CC(=O)CC[C@]4(C)[C@H]3CC[C@@]21C	inactive
O=C1OC2(c3ccccc31)c1cc(Br)c(O)c(Br)c1Oc1c2cc(Br)c(O)c1Br	inactive
Nc1nc(N)c(-c2ccccc2)s1	inactive
CCCCCCCCOc1ccc(C(=O)c2ccccc2)c(O)c1	inactive
Nc1ccc(S(=O)(=O)NCc2ccccc2)cc1	inactive
CN(C)CCN1C(=O)c2ccccc2N(C)c2ccccc21	inactive
CC(C)(C)CC(C)(C)c1ccc(O)c(-n2nc3ccccc3n2)c1	inactive
COc1cc(C)nc(-n2nc(C)cc2OC)n1	inactive
OCCOCCN1CCN(C2=Nc3ccccc3Sc3ccccc32)CC1	inactive
